Bioassay records as filed in PubChem BioAssay.
HTT ATP protect: qHTS Multiplex Assay to Identify Dual Action Probes in a Cell Model of Huntington: Cytoprotection (ATP) | PC12 HTT-Q103 induced, cytoprotection, ATP luminescence, 40 h | Potency, µM (series often up to 56.4 µM), without a hit: cytoprotection (ATP increase), usual class: activators | 230,000 compounds, 0.14% hits; also: potency is read from the fitted curve at half-maximal effect; % of control where 0% means no effect; nearly all actives have a fitted effect of over 45% in size
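Quantitative HTS on tebufenozide-induced (100 nM) PC12 cells expressing HTTQ103 exon 1–GFP; compounds tested as a concentration series; survival measured via cellular ATP.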
ALDH1A1 inh: qHTS Assay for Inhibitors of Aldehyde Dehydrogenase 1 (ALDH1A1). Aldehyde dehydrogenase 1A1 (Homo sapiens), P00352. Purified ALDH1A1, NADH fluorescence, propionaldehyde substrate. Potency, µM (titrated, usually from 75.3 µM), without a hit: top-dose activity, negative = inhibition, hits mostly inhibitors. 220,000 compounds, 7.3% hits; active = well fitted inhibition curve with a large enough effect, not every such curve was filed as active; inconclusive = small, poorly fitted or top-dose-only effect, or another doubt; inactive = no such curve, though single readings can be large or run the other way;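 also: potency is read from the fitted curve at half-maximal effect; plate controls were no enzyme wells and a reference inhibitor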
PNC inhibitor: High Content Assay for Compounds that inhibit the Assembly of the Perinucleolar Compartment; AID 2417, 2010; activity change (PNC), negative = inhibition, % at 10 µM; 140,000 compounds, 3.1% hits; PC3M PTB-GFP, PNC prevalence imaging, 16 h; stronger effect = lower value;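 active = readout at or below -70, meaning at least 70% loss of cells showing the perinucleolar compartment, a nuclear body marking cancer cells; inconclusive = readout between -30 and a set limit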;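 also: plate controls were DMSO wells for no effect and camptothecin positive control wells for full effect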
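Read-out is percentage of cells bearing a perinucleolar compartment, from automated 20x imaging of fixed, Hoechst-stained PC3M PTB-GFP cells. Cells were seeded 4 h, then exposed 16 h to compound (23 nl of library stock) in duplicate plates.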
HttQ103 aggreg: qHTS Multiplex Assay to Identify Dual Action Probes in a Cell Model of Huntington: Aggregate Formation (GFP); PC12 HttQ103-GFP aggregates, Acumen cytometry, 40 h; Potency, µM (top dose mostly 46.1 µM), for the others: at the highest dose activity change, negative = inhibition, most hits filed as inhibitors; 220,000 compounds, 1.1% hits; AID 1688, 2009; also: potency is read from the fitted curve at half-maximal effect; % is scaled to controls: 0 for no effect and ±100 for the full control effect; nearly all actives have a fitted effect of over 60% in size
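Aggregates are detected as GFP objects 1–25 µm with signal 6 STDEV over background in lysates of induced PC12 cells. These carry Huntingtin exon 1 with 103 glutamines fused to GFP under an ecdysone promoter; compounds titrated.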
HPGD inh: qHTS Assay for Inhibitors of HPGD (15-Hydroxyprostaglandin Dehydrogenase); 15-hydroxyprostaglandin dehydrogenase [NAD(+)] (Homo sapiens), P15428; purified HPGD, NADH fluorescence kinetic, PGE2 substrate; Potency, µM, for inactives: at the top dose activity change, negative = inhibition, hits mostly inhibitors; 150,000 compounds, 4.3% hits; active = well fitted inhibition curve with a large enough effect, not every such curve was filed as active; inconclusive = small, poorly fitted or top-dose-only effect, or another doubt; inactive = no such curve, though single readings can be large or run the other way; also: potency is read from the fitted curve at half-maximal effect; % is scaled to controls: 0 for no effect and ±100 for the full control effect
Target sequence (P15428 whole entry, looked up): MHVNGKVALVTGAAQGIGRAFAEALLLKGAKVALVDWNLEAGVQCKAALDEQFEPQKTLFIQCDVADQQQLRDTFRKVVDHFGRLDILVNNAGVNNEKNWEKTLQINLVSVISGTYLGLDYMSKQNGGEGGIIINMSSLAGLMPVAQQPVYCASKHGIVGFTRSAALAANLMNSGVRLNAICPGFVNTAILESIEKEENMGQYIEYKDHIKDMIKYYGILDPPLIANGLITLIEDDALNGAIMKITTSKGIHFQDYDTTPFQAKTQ
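20 nM HPGD preincubated 15 min at room temperature with compound in 50 mM Tris-HCl pH 8, 0.01% Tween 20. Started with 1 mM NAD+ and 30 uM prostaglandin E2; NADH fluorescence (360/450 nm) read 5 times over 30-s intervals, last minus first.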
GoLoco inh red: qHTS Assay for Inhibitors of RGS12 GoLoco Motif Activity (Red Fluorophore); Guanine nucleotide-binding protein G(i) subunit alpha-1 (Homo sapiens), P63096; Gai1:RGS12 GoLoco peptide FP, rhodamine, 10 min; Potency, µM (series often up to 61.6 µM), inactives show at the top dose activity, negative = inhibition, actives largely listed as inhibitors; 230,000 compounds, 0.44% hits; AID 880, 2007; active = well fitted inhibition curve with a large enough effect, not every such curve was filed as active; inactive = no such curve, though single readings can be large or run the other way; also: potency is read from the fitted curve at half-maximal effect; % is scaled to controls: 0 for no effect and ±100 for the full control effect; nearly all actives have a fitted effect of over 30% in size
Starred values were filed as active, the others as inactive; ? = inconclusive; . = no result shown; [ ] = another dose, or the depositor's remark. Compounds with a hit are over-represented: about 11% of the library has one in this group of screens. Unless noted, calls follow the shape of the dose curve; as a rule, active = well fitted curve in the direction sought with a large enough effect; inconclusive = small, poorly fitted or top-dose-only effect, or another doubt; inactive = no such curve, though single readings can be large; an effect the other way counts as inactive or inconclusive.

SMILES	HTT ATP protect	ALDH1A1 inh	PNC inhibitor	HttQ103 aggreg	HPGD inh	GoLoco inh red
COC(=O)CSC1=C(C#N)C(c2ccc(C(C)C)cc2)CC(=O)N1 (stereo not given)	-1.8%	?	-15.1	-10.4%	-5.3%	-1.4%
Cc1ccc(-n2nnnc2C(Cl)c2nnnn2-c2ccc(C)cc2)cc1	-1.9%[10 µM]	-2.9%	20.6	?	5.01µM*	-4.8%
Cc1ccccc1C(=O)c1c[nH]c(C(=O)NCCc2ccccn2)c1	23.4%[10 µM]	22.4µM*	.	-22.6%	.	5.6%
CCOC(=O)[C@]1(C(NC(=O)OC)c2cccc(C)c2)CCCC1=O (stereo not given in full)	-3.7%[10 µM]	6.7%[13.5 µM]	.	.	.	.
Cc1ccc(C2(c3noc(CN(C)Cc4cnn(C)c4)n3)CCCC2)cc1	-12.3%[10 µM]	1.7%	.	-10.2%[9.22 µM]	.	11.1%
CC(=O)N1N=C(c2ccccc2)CC1c1cn(Cc2ccccc2)c2ccccc12 (stereo not given)	-11.5%[10 µM]	28.2µM*	?	?	-13.5%	-1.8%
CSCCOC(=O)c1[nH]c2c(c1C)C(=O)CC(c1ccco1)C2 (stereo not given)	-35.0%	?	-90.3*	-16.9%	-5.1%	5.3%
Cc1cc(=O)n(CC(=O)O)c2ccccc12	9.7%[10 µM]	-5.6%	.	-4.3%[9.22 µM]	.	12.8%
O=C(NCc1ccco1)c1csc2c1CCCCC2	-9.0%	?	-11.9	-3.0%	6.31µM*	-2.5%
CN(Cc1c(C(=O)N(C)Cc2ccccc2)nc2ccccn12)CC1Cc2ccccc2O1 (stereo not given)	-21.1%	14.1µM*	.	-10.0%	.	15.8%
CCCCC[C@H](O)/C=C/[C@@H]1[C@@H](C/C=C\CCCC(=O)O)[C@H](O)C[C@H]1O	?	0.4%	.	.	-23.9%	9.6%
CCCCCCCCCCCCCCCC[n+]1ccc(/C=N/O)cc1	-35.9%[10 µM]	-6.2%	11.2	8.91µM*	-2.2%	-5.3%
CCCn1c(=O)c(C(=O)NCc2ccco2)c(O)c2ccccc21	-24.7%	-1.1%	.	3.1%	.	-7.6%
CCOC(=O)c1c(NC(=O)CCc2ccc(CC)o2)sc(C)c1C	-19.0%	?	1.1	-7.5%	?	4.3%
CC(OC(=O)c1ccc([N+](=O)[O-])s1)C(=O)Nc1ncc(Cl)cc1Cl (stereo not given)	-9.7%[1.9 µM]	6.31µM*	65.7	-7.1%	-6.2%	-13.4%
O=C(NCc1ccccc1F)C1CCN(C(=O)c2sccc2-n2cccc2)CC1	-24.1%	2.51µM*	.	-2.2%	.	-2.5%
O=C(c1cccc(C(F)(F)F)c1)N1CCN(c2cc(=O)[nH]nc2-c2ccccc2)CC1	-24.9%	2.99µM*	84.8	-3.6%	23.1%	7.8%
Cc1cc(C)n2nc(C(=O)N3CCCC(CNS(=O)(=O)c4cccs4)C3)cc2n1 (stereo not given)	27.9%[10 µM]	?	.	26.1%[9.22 µM]	.	4.6%
COC(=O)C1CSc2[nH]c(=O)sc2C1c1ccc(OC)c(OC)c1 (stereo not given)	-21.1%	7.94µM*	81.7	8.3%	3.4%	-2.7%
O=C(CCSc1nnc(-c2ccco2)o1)Nc1ccc(F)cc1	-24.6%	1.7%	.	7.7%	.	-11.3%
Cc1ccc(C2Oc3ccccc3C3=C2C(c2cccs2)n2ncnc2N3)cc1 (stereo not given)	-53.9%	11.2µM*	11.7	-18.5%	-14.2%	17.8%
O/N=C(\c1ccc(Cl)cc1Cl)c1ncc(C(F)(F)F)cc1Cl	-3.1%	?	17.2	26.5%[9.22 µM]	25.1µM*	12.3%
O=C(O)c1c(Sc2ccccc2)c2cc(Cl)ccc2n1Cc1ccc(Cl)cc1	-38.4%	0.6%	.	.	-0.9%	8.6%
CCN(CC)C(=O)C1CCC(CNS(=O)(=O)c2cccc3cccnc23)CC1 (stereo not given)	-2.9%	?	74.9	-22.5%	7.94µM*	0.5%
Cc1ccc(NC(=O)CCNC(=O)c2ccc([N+](=O)[O-])cc2)cc1S(=O)(=O)N(C)C	-7.9%	?	.	2.1%	.	25.9%
Cc1ccc(C(=O)N2c3ccccc3N(Cc3ccccc3)C(=O)C2(C)C)cc1	-65.4%	2.1%	-4.2	?	-12.4%	12.1%
